# According to article PMC7862700, “An all-to-all approach to the identification of sequence-specific readers for epigenetic DNA modifications on cytosine”:
# Assays:
# Assay in all cases: DAPPL (digital affinity profiling via proximity ligation, sequencing); 10 mM Tris-HCl pH 7.5, 50 mM NaCl, 1 mM DTT, 4% glycerol, room temperature, 30 min; GST-TFs on glutathione beads, 16-mer random dsDNA library, 0.1% formaldehyde crosslink after washing; high values mean tight binding
# FLI1 = biological target: T1, FLI1 (Homo sapiens, UniProt Q01543 1-452); conditions: protein: recombinant; tags: N-terminal GST; dsDNA, one strand shown
# T1 sequence: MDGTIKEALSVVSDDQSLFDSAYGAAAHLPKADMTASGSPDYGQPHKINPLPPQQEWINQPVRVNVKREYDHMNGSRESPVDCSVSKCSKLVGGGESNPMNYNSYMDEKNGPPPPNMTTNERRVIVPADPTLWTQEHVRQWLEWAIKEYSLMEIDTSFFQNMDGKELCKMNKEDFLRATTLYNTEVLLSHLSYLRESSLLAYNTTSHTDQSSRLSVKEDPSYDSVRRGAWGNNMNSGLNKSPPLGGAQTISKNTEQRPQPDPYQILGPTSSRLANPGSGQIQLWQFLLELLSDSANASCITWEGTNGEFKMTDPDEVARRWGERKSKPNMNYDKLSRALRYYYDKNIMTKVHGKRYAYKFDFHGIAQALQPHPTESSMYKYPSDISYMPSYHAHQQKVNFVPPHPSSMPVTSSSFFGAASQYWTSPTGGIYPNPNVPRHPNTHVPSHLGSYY
# In short: (§1)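 Binding signal is given per hexamer as its read frequency for a factor divided by its frequency in the tag-only sample. GST-fused human transcription factors were expressed in yeast, captured on glutathione beads, barcoded with DNA and pooled with that sample, then incubated with 200 nmole of a 16-mer random double-stranded DNA library in Tris/NaCl/DTT/glycerol buffer for 30 min at room temperature. The pools were then washed, crosslinked, proximity-ligated, amplified by PCR and sequenced on an Illumina NextSeq500.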
# ELK1 = biological target: T2, ELK1 (Homo sapiens, UniProt P19419 1-428); conditions: protein: recombinant; tags: N-terminal GST; dsDNA, one strand shown
# T2 sequence: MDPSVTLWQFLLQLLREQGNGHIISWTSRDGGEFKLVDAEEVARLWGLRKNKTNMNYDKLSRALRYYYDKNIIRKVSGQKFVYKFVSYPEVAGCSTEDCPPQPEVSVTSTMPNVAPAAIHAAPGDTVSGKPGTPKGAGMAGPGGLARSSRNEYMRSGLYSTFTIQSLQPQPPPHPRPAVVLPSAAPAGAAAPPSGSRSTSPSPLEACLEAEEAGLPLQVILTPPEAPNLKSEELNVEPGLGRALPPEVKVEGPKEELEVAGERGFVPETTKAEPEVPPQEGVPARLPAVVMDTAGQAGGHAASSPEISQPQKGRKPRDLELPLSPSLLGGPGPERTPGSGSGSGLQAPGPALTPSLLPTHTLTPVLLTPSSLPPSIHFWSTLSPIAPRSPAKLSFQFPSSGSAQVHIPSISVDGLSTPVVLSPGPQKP
# In short: as §1
# GABPA = biological target: T3, GABPA (Homo sapiens, UniProt Q06546 1-454); conditions: protein: recombinant; tags: N-terminal GST; dsDNA, one strand shown
# T3 sequence: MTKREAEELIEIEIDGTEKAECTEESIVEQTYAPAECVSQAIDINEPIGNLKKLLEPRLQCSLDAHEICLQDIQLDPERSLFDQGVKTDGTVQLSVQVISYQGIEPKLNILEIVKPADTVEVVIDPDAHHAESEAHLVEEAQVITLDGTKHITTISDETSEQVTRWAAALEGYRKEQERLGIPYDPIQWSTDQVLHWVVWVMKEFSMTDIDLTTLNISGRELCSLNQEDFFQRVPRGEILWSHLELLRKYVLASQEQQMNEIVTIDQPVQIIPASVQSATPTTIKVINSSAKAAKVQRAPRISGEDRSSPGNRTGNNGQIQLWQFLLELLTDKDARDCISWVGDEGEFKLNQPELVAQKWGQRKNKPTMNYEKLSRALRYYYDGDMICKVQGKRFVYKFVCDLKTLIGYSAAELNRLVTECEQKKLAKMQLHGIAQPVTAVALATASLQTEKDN
# In short: as §1
# ERG = biological target: T4, ERG (Homo sapiens, UniProt P11308 1-479); conditions: protein: recombinant; tags: N-terminal GST; dsDNA, one strand shown
# T4 sequence: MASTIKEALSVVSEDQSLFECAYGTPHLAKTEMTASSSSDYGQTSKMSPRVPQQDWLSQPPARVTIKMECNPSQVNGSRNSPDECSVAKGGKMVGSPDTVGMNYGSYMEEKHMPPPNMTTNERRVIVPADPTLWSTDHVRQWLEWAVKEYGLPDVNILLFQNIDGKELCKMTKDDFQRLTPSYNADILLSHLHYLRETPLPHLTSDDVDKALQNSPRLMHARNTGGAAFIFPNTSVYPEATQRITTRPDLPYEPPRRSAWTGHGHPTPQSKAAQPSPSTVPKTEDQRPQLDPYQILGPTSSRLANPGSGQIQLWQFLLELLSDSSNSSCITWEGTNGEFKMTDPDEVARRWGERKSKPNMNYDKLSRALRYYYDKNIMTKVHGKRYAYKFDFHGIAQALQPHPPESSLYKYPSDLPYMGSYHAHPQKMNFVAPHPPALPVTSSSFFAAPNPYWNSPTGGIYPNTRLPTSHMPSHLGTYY
# In short: as §1
# ELF1 = ELF1 (Homo sapiens, UniProt P32519 1-619); conditions: protein: recombinant; tags: N-terminal GST; dsDNA, one strand shown
# In short: as §1
# EHF = biological target: T5, EHF (Homo sapiens, UniProt Q9NZC4 1-300); conditions: protein: recombinant; tags: N-terminal GST; dsDNA, one strand shown
# T5 sequence: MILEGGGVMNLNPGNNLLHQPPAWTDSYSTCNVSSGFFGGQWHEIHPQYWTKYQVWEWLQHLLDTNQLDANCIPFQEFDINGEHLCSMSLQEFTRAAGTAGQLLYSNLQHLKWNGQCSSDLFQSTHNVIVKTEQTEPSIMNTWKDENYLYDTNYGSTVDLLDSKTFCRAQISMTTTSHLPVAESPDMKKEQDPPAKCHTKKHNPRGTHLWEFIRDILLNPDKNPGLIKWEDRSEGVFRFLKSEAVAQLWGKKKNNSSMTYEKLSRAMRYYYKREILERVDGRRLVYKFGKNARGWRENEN
# In short: as §1
# SPI1 = SPI1 (Homo sapiens, UniProt P17947 1-270); conditions: protein: recombinant; tags: N-terminal GST; dsDNA, one strand shown
# In short: as §1
# SPIB = SPIB (Homo sapiens, UniProt Q01892 1-262); conditions: protein: recombinant; tags: N-terminal GST; dsDNA, one strand shown
# In short: as §1
# ELK3 = biological target: T6, ELK3 (Homo sapiens, UniProt P41970 1-407); conditions: protein: recombinant; tags: N-terminal GST; dsDNA, one strand shown
# T6 sequence: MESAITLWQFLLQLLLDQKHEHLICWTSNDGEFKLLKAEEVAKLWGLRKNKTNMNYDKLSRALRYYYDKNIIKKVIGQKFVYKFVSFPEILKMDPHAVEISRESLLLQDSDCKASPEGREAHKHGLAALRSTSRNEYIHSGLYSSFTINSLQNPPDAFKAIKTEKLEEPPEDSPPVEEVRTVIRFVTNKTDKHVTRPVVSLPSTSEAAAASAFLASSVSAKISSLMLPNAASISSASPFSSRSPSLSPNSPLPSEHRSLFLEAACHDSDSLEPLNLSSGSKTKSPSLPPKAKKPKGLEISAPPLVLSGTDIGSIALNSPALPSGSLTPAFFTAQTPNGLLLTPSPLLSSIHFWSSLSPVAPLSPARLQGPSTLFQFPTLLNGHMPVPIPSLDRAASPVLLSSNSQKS
# In short: as §1
# FEV = biological target: T7, FEV (Homo sapiens, UniProt Q99581 1-238); conditions: protein: recombinant; tags: N-terminal GST; dsDNA, one strand shown
# T7 sequence: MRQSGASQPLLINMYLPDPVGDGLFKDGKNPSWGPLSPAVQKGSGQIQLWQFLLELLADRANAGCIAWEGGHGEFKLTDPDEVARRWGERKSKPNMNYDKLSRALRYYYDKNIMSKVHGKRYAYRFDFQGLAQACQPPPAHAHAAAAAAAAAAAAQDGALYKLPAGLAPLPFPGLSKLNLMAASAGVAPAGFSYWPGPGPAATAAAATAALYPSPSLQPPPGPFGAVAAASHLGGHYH
# In short: as §1
# ETV5 = ETV5 (Homo sapiens, UniProt P41161 1-510); conditions: protein: recombinant; tags: N-terminal GST; dsDNA, one strand shown
# In short: as §1
# HSF1 = HSF1 (Homo sapiens, UniProt Q00613 1-529); conditions: protein: recombinant; tags: N-terminal GST; chain copies: 3; dsDNA, one strand shown
# In short: as §1
# SPIC = biological target: T8, SPIC (Homo sapiens, UniProt Q8N5J4 1-248); conditions: protein: recombinant; tags: N-terminal GST; dsDNA, one strand shown
# T8 sequence: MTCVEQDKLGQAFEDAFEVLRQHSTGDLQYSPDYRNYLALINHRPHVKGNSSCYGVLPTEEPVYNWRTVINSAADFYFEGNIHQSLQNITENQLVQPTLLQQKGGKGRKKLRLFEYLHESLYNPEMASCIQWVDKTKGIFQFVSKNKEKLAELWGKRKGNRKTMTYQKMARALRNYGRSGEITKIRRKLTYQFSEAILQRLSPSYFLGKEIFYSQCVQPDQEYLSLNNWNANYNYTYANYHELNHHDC
# In short: as §1
# ELF4 = ELF4 (Homo sapiens, UniProt Q99607 1-663); conditions: protein: recombinant; tags: N-terminal GST; dsDNA, one strand shown
# In short: as §1
# ELK4 = biological target: T9, ELK4 (Homo sapiens, UniProt P28324-2 1-405); conditions: protein: recombinant; tags: N-terminal GST; dsDNA, one strand shown
# T9 sequence: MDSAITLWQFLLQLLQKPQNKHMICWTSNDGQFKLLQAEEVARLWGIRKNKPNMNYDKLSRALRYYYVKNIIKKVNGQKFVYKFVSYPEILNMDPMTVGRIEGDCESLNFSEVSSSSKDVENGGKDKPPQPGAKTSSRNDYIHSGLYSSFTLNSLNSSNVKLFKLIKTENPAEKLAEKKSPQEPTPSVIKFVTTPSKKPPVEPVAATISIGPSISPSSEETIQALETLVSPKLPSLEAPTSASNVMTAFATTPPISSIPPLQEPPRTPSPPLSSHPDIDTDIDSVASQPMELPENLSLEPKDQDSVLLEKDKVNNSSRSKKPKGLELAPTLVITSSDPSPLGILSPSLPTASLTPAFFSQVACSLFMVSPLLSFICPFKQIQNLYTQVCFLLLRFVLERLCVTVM
# In short: as §1
# ETV2 = biological target: T10, ETV2 (Homo sapiens, UniProt O00321 1-342); conditions: protein: recombinant; tags: N-terminal GST; dsDNA, one strand shown
# T10 sequence: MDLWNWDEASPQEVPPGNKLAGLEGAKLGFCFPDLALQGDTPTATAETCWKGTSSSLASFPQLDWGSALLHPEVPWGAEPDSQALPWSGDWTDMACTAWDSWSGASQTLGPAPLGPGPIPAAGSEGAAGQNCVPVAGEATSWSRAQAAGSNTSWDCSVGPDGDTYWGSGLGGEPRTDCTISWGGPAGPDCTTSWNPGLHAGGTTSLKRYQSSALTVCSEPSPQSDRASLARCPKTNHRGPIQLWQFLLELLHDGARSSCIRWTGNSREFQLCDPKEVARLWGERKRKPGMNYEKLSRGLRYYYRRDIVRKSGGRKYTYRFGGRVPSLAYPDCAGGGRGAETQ
# In short: as §1
# ELF3 = biological target: T11, ELF3 (Homo sapiens, UniProt P78545 1-371); conditions: protein: recombinant; tags: N-terminal GST; dsDNA, one strand shown
# T11 sequence: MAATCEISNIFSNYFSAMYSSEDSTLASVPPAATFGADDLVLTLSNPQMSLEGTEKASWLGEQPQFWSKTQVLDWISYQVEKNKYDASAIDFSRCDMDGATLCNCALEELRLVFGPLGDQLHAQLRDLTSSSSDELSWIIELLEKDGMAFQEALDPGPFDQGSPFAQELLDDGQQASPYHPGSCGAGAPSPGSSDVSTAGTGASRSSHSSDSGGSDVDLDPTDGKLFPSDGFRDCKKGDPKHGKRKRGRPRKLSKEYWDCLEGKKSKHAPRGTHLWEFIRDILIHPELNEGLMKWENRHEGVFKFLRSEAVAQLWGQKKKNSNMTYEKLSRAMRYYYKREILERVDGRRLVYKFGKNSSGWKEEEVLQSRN
# In short: as §1
# CRX = CRX (Homo sapiens, UniProt O43186 1-299); conditions: protein: recombinant; tags: N-terminal GST; dsDNA, one strand shown
# In short: as §1
# ETV1 = ETV1 (Homo sapiens, UniProt P50549 1-477); conditions: protein: recombinant; tags: N-terminal GST; dsDNA, one strand shown
# In short: as §1
# ELF1, sequence (P32519 whole entry): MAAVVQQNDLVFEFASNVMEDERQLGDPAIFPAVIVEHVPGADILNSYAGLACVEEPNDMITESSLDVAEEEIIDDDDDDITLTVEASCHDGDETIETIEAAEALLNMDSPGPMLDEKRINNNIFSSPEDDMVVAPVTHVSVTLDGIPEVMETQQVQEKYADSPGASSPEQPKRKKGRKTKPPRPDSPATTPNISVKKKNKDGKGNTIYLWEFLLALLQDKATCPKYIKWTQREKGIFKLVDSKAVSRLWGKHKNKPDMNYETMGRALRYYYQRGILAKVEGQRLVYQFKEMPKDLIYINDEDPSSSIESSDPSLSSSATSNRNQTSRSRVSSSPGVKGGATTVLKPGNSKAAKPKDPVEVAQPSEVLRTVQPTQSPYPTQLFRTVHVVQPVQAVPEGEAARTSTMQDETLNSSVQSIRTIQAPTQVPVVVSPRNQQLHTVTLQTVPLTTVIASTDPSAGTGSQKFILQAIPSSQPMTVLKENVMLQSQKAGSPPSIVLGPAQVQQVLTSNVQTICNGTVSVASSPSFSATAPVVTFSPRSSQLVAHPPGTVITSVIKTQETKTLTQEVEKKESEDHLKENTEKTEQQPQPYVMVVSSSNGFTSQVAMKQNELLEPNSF
# ETV5, sequence (P41161 whole entry): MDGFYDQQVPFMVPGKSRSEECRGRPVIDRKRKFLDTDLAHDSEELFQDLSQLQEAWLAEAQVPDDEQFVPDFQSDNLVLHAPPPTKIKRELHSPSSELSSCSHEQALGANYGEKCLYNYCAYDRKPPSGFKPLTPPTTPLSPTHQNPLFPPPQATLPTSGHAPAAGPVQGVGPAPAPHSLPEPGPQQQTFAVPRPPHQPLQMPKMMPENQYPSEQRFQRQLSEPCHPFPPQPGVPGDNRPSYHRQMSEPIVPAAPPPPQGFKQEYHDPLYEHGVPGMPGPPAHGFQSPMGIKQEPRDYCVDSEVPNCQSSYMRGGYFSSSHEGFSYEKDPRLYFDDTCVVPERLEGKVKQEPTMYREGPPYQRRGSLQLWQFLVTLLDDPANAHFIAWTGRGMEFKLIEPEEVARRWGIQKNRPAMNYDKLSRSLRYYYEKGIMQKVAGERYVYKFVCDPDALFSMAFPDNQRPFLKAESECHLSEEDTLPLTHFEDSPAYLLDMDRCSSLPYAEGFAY
# CRX, sequence (O43186 whole entry): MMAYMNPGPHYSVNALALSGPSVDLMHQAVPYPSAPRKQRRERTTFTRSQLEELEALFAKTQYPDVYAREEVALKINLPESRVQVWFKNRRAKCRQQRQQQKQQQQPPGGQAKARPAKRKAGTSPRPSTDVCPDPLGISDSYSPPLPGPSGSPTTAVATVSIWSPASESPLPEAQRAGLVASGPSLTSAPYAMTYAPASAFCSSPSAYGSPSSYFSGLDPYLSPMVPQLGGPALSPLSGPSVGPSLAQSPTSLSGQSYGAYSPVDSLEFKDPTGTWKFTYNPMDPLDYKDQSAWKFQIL
# ELF4, sequence (Q99607 whole entry): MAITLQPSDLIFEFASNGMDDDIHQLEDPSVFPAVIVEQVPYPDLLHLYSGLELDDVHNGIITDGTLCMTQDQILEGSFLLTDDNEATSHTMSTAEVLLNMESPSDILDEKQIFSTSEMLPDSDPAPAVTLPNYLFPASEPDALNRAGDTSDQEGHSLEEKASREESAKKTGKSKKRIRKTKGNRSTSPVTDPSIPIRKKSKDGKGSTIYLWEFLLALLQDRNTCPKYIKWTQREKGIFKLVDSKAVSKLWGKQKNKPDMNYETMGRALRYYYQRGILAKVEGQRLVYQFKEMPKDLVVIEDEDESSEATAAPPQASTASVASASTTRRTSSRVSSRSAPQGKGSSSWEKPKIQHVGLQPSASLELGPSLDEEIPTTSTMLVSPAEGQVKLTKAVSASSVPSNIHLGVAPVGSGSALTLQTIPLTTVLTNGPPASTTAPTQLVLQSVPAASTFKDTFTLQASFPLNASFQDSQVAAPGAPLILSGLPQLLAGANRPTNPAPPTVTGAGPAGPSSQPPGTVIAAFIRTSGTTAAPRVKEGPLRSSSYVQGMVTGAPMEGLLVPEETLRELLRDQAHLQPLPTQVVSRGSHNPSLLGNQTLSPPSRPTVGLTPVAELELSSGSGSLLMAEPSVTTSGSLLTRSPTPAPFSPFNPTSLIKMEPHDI
# ETV1, sequence (P50549 whole entry): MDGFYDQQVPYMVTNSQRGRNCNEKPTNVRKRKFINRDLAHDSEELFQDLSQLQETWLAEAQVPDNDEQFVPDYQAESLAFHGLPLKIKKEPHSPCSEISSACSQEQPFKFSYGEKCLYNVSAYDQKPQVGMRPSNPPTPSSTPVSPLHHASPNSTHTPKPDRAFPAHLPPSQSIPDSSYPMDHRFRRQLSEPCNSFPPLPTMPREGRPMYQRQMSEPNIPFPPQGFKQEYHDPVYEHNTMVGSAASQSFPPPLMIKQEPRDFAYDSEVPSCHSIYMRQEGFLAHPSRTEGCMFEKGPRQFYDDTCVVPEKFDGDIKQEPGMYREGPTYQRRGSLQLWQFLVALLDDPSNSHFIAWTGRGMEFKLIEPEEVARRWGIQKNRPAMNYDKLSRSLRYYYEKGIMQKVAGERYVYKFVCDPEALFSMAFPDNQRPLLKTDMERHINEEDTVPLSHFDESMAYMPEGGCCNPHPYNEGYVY
# HSF1, sequence (Q00613 whole entry): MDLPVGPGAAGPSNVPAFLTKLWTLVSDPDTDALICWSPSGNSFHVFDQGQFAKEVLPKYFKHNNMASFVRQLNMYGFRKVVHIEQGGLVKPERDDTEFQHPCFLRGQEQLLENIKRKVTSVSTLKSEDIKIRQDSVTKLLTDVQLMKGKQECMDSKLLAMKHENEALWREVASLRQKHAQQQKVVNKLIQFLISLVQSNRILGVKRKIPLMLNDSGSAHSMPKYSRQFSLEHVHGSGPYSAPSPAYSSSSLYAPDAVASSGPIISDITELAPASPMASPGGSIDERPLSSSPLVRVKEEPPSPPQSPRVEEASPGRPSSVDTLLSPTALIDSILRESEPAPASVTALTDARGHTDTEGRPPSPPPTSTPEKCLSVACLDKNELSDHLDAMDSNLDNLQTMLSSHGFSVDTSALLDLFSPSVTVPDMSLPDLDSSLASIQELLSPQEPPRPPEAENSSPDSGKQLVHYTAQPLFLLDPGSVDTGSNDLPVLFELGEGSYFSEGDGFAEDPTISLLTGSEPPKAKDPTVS
# SPIB, sequence (Q01892 whole entry): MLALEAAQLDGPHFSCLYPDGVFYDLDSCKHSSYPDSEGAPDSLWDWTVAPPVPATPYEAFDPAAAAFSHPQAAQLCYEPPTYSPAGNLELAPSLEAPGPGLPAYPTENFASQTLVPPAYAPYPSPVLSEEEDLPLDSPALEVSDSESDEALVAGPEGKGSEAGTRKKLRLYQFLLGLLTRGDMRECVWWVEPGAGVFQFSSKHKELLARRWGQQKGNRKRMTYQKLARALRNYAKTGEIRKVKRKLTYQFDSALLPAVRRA
sequence,measurement,setting,value
GTAAAA,binding signal,FLI1,"1.05 fold enrichment (6-mer frequency, TF over GST control)"
same,binding signal,ELK1,"1 fold enrichment (6-mer frequency, TF over GST control)"
same,binding signal,GABPA,"1.18 fold enrichment (6-mer frequency, TF over GST control)"
same,binding signal,ERG,"1.14 fold enrichment (6-mer frequency, TF over GST control)"
same,binding signal,ELF1,"1.13 fold enrichment (6-mer frequency, TF over GST control)"
same,binding signal,EHF,"1.16 fold enrichment (6-mer frequency, TF over GST control)"
same,binding signal,SPI1,"1.3 fold enrichment (6-mer frequency, TF over GST control)"
same,binding signal,SPIB,"1.1 fold enrichment (6-mer frequency, TF over GST control)"
same,binding signal,ELK3,"1.11 fold enrichment (6-mer frequency, TF over GST control)"
same,binding signal,FEV,"1.07 fold enrichment (6-mer frequency, TF over GST control)"
same,binding signal,ETV5,"1.19 fold enrichment (6-mer frequency, TF over GST control)"
same,binding signal,HSF1,"1.11 fold enrichment (6-mer frequency, TF over GST control)"
same,binding signal,SPIC,"1.13 fold enrichment (6-mer frequency, TF over GST control)"
same,binding signal,ELF4,"1.14 fold enrichment (6-mer frequency, TF over GST control)"
same,binding signal,ELK4,"1.02 fold enrichment (6-mer frequency, TF over GST control)"
same,binding signal,ETV2,"1.21 fold enrichment (6-mer frequency, TF over GST control)"
same,binding signal,ELF3,"1.13 fold enrichment (6-mer frequency, TF over GST control)"
same,binding signal,CRX,"1.03 fold enrichment (6-mer frequency, TF over GST control)"
same,binding signal,ETV1,"1.06 fold enrichment (6-mer frequency, TF over GST control)"
